Pf growth 96h – inhibits malaria parasite growth, 96 h; P. falciparum luciferase reporter growth, 96 h; Potency, µM (series often up to 28.7 µM), most hits filed as inhibitors; 320,000 compounds, 6.9% hits; AID 504834
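Luminescence readout: decreased luciferase signal marks inhibited growth of reporter-expressing P. falciparum in infected red cells (2% hematocrit, 0.05% parasitemia final), exposed to compound two generations (96 h, 37 C, 5% CO2).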
AMA1-RON2 inh – inhibitors of Plasmodium falciparum AMA1-RON2 interaction | 360,000 compounds, 0.2% hits | Potency, µM (top dose mostly 58.2 µM), usual class: inhibitors | AlphaScreen AMA1-biotinylated RON2 peptide binding; also: nearly all actives have a fitted effect of over 45% in size
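AMA1 (3D7) with his tag at 25 nM final met compounds first, then biotinylated RON2 peptide at 25 nM; detection used donor plus acceptor beads, 10 µg/mL apiece, read by AlphaScreen after 30 min at room temperature.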
VACV Venus inh – inhibitors of vaccinia virus (Venus reporter) | Vaccinia virus Venus reporter expression, fluorescence | Potency, µM (titrated, usually from 36.5 µM), usual class: inhibitors | 330,000 compounds, 0.46% hits; calls by dose curve; tested in A549 cells; also: nearly all actives have a fitted effect of over 30% in size
Pf growth 48h – P. falciparum growth inhibition at 48 hours (one generation). P. falciparum luciferase growth in erythrocytes, 48 h. Potency, µM (series often up to 28.7 µM), hits mostly inhibitors. 310,000 compounds, 5.9% hits. AID 504832
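A one-generation exposure of luciferase-tagged malaria parasites in RPMI 1640/Albumax erythrocyte culture, 37 C and 5% CO2. Inhibition is inferred from decreased luminescence after adding detection reagent.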
Vaccinia mCherry – vaccinia inhibition (mCherry reporter); 310,000 compounds, 0.63% hits; AID 720579; Potency, µM (top dose mostly 36.5 µM), usual class: inhibitors; Vaccinia virus mCherry reporter infection, fluorescence; calls by dose curve; tested in A549 cells; also: nearly all actives have a fitted effect of over 35% in size
A number is an active result; 0 = inactive; ? = inconclusive; - = no result shown; [ ] = another dose, or the depositor's remark. An excerpt weighted towards active compounds, which were near 8.7% of everything screened. Unless noted, calls follow the shape of the dose curve; as a rule, active = well fitted curve in the direction sought with a large enough effect; inconclusive = small, poorly fitted or top-dose-only effect, or another doubt; inactive = no such curve, though single readings can be large; an effect the other way counts as inactive or inconclusive.

SMILES | Pf growth 96h | AMA1-RON2 inh | VACV Venus inh | Pf growth 48h | Vaccinia mCherry
CCOC(=O)c1cnc2ccc(OCC)cc2c1NCc1ccccc1 | ? | 0 | 0 | 12µM | 0
Cn1c(SCc2ccccc2Br)nc2ccccc2c1=O | ? | 0 | - | 0 | -
Fc1ccc(Nc2nc(NCc3ccco3)nc3nccnc23)cc1 | - | - | 0 | - | 0
COc1ccc(C(CCN2CCCCC2)c2c(O)cc(OC)cc2OC)cc1 (configuration not stated) | 0.47µM | 0 | 0 | 0.66µM | 0
CCOc1ccc(CCNC(=O)COC(=O)/C=C/c2ccc(C)o2)cc1OCC | 5.22µM | 0 | 0 | 13.1µM | 0
COc1ccc(O)c(C(=O)c2cc(C#N)c(=O)n(Cc3ccccc3)c2)c1 | ? | 0 | 0 | 0 | 0
CCN(CC)C(=O)CSc1nc2c(sc(=S)n2-c2ccccc2OC)c(=O)n1-c1ccccc1 | ? | 0 | 0 | 12µM | 0
CC(C)(C)C1=CC(=O)C(N2CCOCC2)=CC1=O | 15µM | 0 | 0 | 10µM | 0
COCCCN1CC(=O)N2C(c3cccc(OC)c3)c3[nH]c4ccccc4c3C[C@H]2C1=O (some centres not stated) | ? | 0 | 0 | ? | 0
COc1ccc2sc(-c3ccccc3OC)c(-c3ccc(SC)cc3)c2c1 | - | 0 | 0 | - | 0
COc1ccc2cc(Br)ccc2c1CC(=O)NC1CC(C)(C)NC(C)(C)C1 | 8.3µM | 0 | - | - | -
COc1ccc(NC(=O)Cn2c(=O)n(CCc3ccccc3)c(=O)c3sc4ccccc4c32)cc1 | - | - | 0 | - | 0
CC(C(=O)NC1CCCC1)N1CCN(S(=O)(=O)c2ccc(C(C)(C)C)cc2)CC1 (configuration not stated) | 1.5µM | 0 | - | 1.5µM | -
CCc1ccc(N(CC(=O)N2CCOCC2)S(C)(=O)=O)cc1 | 13µM | 0 | 0 | 0 | 0
O=C(/C=C\c1ccco1)Oc1cccc2cccnc12 | 0 | 0 | ? | ? | ?
Cc1ccc(C)c(Cn2cc(CCC(=O)NC3CCCCC3)c3ccccc32)c1 | - | - | 0 | - | 0
Cc1cc(C)cc(C(=O)NC(=S)Nc2ccc3c(c2)OCCO3)c1 | 0.928µM | 0 | 0 | 0 | 0
COc1cccc(CNC(=O)COC(=O)c2nn(C)c(=O)c3ccccc23)c1 | - | 0 | 0 | - | 0
COc1ccccc1CN1CC(C(=O)NCCc2ccc(C)o2)CCC1=O (configuration not stated) | 9.3µM | 0 | - | 0 | -
CCCNC(=O)c1ccccc1N1CCN(CCCCN2C(=O)C3CCCCN3C2=O)CC1 (configuration not stated) | 10.4µM | 0 | - | 0 | -
O=C(NCc1ccncc1)C1CCC(=O)N(CCc2ccc(Cl)cc2)C1 (configuration not stated) | 9.3µM | 0 | 0 | ? | 0
Cc1cccc(CCNC(=O)c2cc3c(=O)n(C)c4ccccc4c3n2C)c1 | - | - | 0 | - | 0
COc1ccccc1NC(=O)CN(C)S(=O)(=O)c1cc(C)ccc1OC | 0 | 0 | - | - | -
C[N+]1(CC#CC(O)(c2ccccc2)c2ccccc2)CCCC1 | 5.2µM | 0[2.32 µM] | 0 | ? | 0
CCOc1ccc(N2CC(c3nc(-c4cc(OC)c(OC)c(OC)c4)no3)CC2=O)cc1 (configuration not stated) | - | - | 0 | - | 0
SMILES | Pf growth 96h | AMA1-RON2 inh | VACV Venus inh | Pf growth 48h | Vaccinia mCherry
COc1ccc(Cl)cc1Nc1nc(N)c2ccccc2n1 | ? | 0 | 0 | 9.3µM | 0
CC(Oc1ccc2c3c(c(=O)oc2c1)CCCC3)C(=O)NCCN1CCOCC1 (configuration not stated) | 0 | 0 | - | 0 | -
Cn1cc(C(=O)NC2CCCCC2)c(=O)c2cc(S(=O)(=O)N3CCCC3)ccc21 | 8.3µM | 0 | - | 0 | -
O=C(C1CCOC1)N1CCOc2ccc(CN3CCC(Oc4cccnc4)CC3)cc2C1 (configuration not stated) | - | - | 0 | - | 0
CC(=O)Nc1sc(N/N=C/c2ccccc2)nc1-c1ccc(C)cc1 | ? | 0 | 0 | 7.4µM | 0
CCN1CCN(CCNC(=O)c2ccc(/C=C3/Sc4ccccc4N(Cc4ccccc4C)C3=O)cc2)CC1 | 0 | 0 | ? | 11.7µM | ?
Cc1ccc(C(=O)O/N=C(\c2ccccc2)c2ccncc2)cc1 | ? | 0 | 0 | 0 | 0
